Results filed as inconclusive are left out. Entries that show only a call come without a potency. Activity calls are given as the source filed them. Calls come from the whole dose curve; as a rule, active = well fitted inhibition curve with a large enough effect; inconclusive = small, poorly fitted or top-dose-only effect, or effect the other way; inactive = flat fitted curve, though single readings scatter.
Target: Ubiquitin carboxyl-terminal hydrolase 2 (Homo sapiens) (UniProt O75604)
Test: Confirmation Assay for Inhibitors of Ubiquitin-specific Protease USP2a Using CHOP2 as the Reporter; note: nearly all actives have a fitted effect of over 55% in size
Procedure, shortened: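 Ub-CHOP2 cleavage coupled to reporter activation was read by fluorescence after 60 min at RT, with 25 nM final Ub-CHOP2 and substrate. Enzyme (10 nM final USP2 core) first sat 30 min with compound; data were normalized to NEM and fitted to concentration-response curves.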
Potency is the fitted concentration of half-maximal effect.

Chain of Ubiquitin carboxyl-terminal hydrolase 2 (Homo sapiens) (O75604 whole entry, looked up): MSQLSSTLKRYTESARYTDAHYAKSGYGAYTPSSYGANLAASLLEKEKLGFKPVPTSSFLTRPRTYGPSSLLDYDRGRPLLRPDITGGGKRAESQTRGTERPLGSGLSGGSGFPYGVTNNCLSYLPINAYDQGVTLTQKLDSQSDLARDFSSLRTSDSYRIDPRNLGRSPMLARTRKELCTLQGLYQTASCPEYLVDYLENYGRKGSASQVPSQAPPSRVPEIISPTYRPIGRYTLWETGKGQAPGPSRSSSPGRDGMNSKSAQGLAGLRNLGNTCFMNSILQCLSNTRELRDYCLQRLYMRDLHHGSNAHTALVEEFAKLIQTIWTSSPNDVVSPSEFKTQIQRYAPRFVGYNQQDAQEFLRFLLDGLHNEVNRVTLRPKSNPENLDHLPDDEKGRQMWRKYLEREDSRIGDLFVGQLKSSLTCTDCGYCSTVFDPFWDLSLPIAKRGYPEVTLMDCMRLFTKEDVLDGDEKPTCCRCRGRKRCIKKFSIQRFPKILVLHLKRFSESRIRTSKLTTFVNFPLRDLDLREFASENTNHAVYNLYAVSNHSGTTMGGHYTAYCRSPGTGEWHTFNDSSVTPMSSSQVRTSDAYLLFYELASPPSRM

C#CCOCCOCCOCCNc1nc(N2CCN(C(=O)CCCCCCCCCCNC(=O)[C@@H](CCC(=O)O)n3cc(CCCCCN)nn3)CC2)nc(N2CCN(C(=O)CCCCCCCCCCNC(=O)[C@H]([C@@H](C)CC)n3cc(CCCCCN)nn3)CC2)n1
Potency: 11.7 µM (active)

CCCCc1ccc(/C=C2/C(=O)ON=C2c2ccccc2)s1
Potency: inactive

Cc1cc(=O)oc(C)c1C(=O)NCCc1ccccc1
Potency: inactive

CCCOc1ccc(-c2nc(C#N)c(N3CCN(CC)CC3)o2)cc1
Potency: inactive

N#CCc1ccc(NC(=O)/C=C/c2ccc([N+](=O)[O-])o2)cc1
Potency: inactive

O=C(Cc1ccc(S(=O)(=O)N2CCOCC2)s1)NCCC(c1ccccc1)c1ccccc1
Potency: inactive

CCOC(=O)N1CCN(C(=O)c2cc3c(ccc4ccccc43)oc2=O)CC1
Potency: inactive

CCN=C1SC(C(=O)Nc2cccc(OCC)c2)CC(=O)N1CC (stereo not given)
Potency: inactive

CC[n+]1c(/C=C/N(C)c2ccccc2)n(-c2ccccc2)c2ccc(-c3nc4ccccc4s3)cc21
Potency: 13.1 µM (active)

CCCCNC(=O)Nc1ccccc1C(=O)NCc1ccco1
Potency: inactive

O=C(Nc1cccc(S(=O)(=O)N2CCCC2)c1)c1cncc(Br)c1
Potency: inactive

CCn1nc(C(=O)N[C@@H](CCSC)c2nc3ccccc3[nH]2)c2ccccc2c1=O
Potency: inactive

Cc1cc(SCC(=O)NC2CCCCC2)nc2ccccc12
Potency: inactive

FC(F)Sc1ccc(NC(=S)NC2CCCCC2)cc1
Potency: inactive

OCCN(Cc1ccccc1)c1ncnc2sccc12
Potency: inactive

CCOc1ccc(Cn2nnc(C(=O)NCc3ccccc3)c2N)cc1
Potency: inactive

Cc1noc(/C=C/c2ccco2)c1S(=O)(=O)N1CCC(C(=O)N(C)Cc2ccccc2)CC1
Potency: 14.7 µM (active)

COc1ccccc1C(=O)N1CCN=C1SC
Potency: inactive

Cc1cc(SCC(=O)Nc2ccccc2)nc(C)n1
Potency: inactive

O=C(CCSCc1ccc(Cl)cc1)NCCc1ccccc1
Potency: inactive

Cc1nn(C)cc1CNC(=O)c1ccc(Br)o1
Potency: inactive

C=CC[C@H](CC(=O)N(CCO)Cc1ccccc1)C(=O)N[C@H](C)COC(=O)[C@@H](CC=C)CC(=O)OC(C)(C)C
Potency: inactive

COCc1c(C(=O)OCC(=O)c2c(N)n(CC(C)C)c(=O)n(C)c2=O)oc2ccccc12
Potency: inactive

Cc1nc2n(n1)CC(O)CS2 (stereo not given)
Potency: inactive

COC(=O)CC1Oc2ccc(C)cc2NC1=O (stereo not given)
Potency: inactive

C[C@](N)(Cc1ccc(O)c(O)c1)C(=O)O
Potency: inactive

Cn1c(SCc2nc3ccccc3s2)nnc1-c1cccs1
Potency: inactive

O=C(Nc1ccc(N2CCCC2)cc1)c1cccc(-c2cc3ccccc3oc2=O)c1
Potency: inactive

COCCCNC(=O)C1CCN(c2nc(C)cc(C)n2)CC1
Potency: inactive

Cc1ccc(NC(=O)Cn2nc(C)c3ccccc3c2=O)cc1F
Potency: inactive

O=C(O)c1cccc(S(=O)(=O)NNc2ccccc2C(F)(F)F)c1
Potency: inactive

COC(=O)c1c(O)c2c([nH]c1=O)CCCC2
Potency: inactive

CCCCCCCCCCCCCCCC[N+](C)(C)CCN(Cc1ccc(OC)cc1)c1ncccn1
Potency: 11.7 µM (active)

Cc1ccccc1N=C1NC(=O)CS1
Potency: inactive

COc1ccccc1-n1c(SCC(=O)Nc2ccc(C)cc2)nc(O)cc1=O
Potency: inactive

Cc1sc2nc(CN3CCN(c4ccc(O)cc4)CC3)[nH]c(=O)c2c1C
Potency: inactive

C=CC[C@H](CC(=O)OC(C)(C)C)C(=O)OC[C@@H]1CCCN1C(=O)[C@H](CC=C)CC(=O)N[C@H](CO)Cc1ccccc1
Potency: inactive

O=C(NN=Cc1ccc(N2CCOCC2)s1)c1ccc([N+](=O)[O-])cc1
Potency: inactive

Oc1c(Cl)cc(Cl)c(Cl)c1Cc1c(O)c(Cl)cc(Cl)c1Cl
Potency: 5.21 µM (active)

Cc1ccc(NS(=O)(=O)c2cccc(C(=O)OCC(=O)NCc3ccco3)c2)cc1
Potency: inactive

Reference: PubChem BioAssay AID493168 (National Center for Advancing Translational Sciences (NCATS), 2011)
